# Source: PubChem BioAssay
# TDP1 cell CPT: growth inhibition of DT40 Tdp1-/-;hTDP1 cells with camptothecin (screen for TDP1 inhibitors) | Potency, µM (doses to about 46.2 µM), inactives show top-dose activity change, negative = growth inhibition, usual class: inhibitors | AID 686979 | chicken DT40 Tdp1-/-;hTDP1 cells + 20 nM CPT, ATP luminescence, 48 h | 12% of 420,000 active; note: potency is the fitted concentration of half-maximal effect; nearly all actives have a fitted effect of over 55% in size
#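 Chicken DT40 Tdp1-/- cells stably complemented with human TDP1 were seeded at 400 cells/well in medium containing 20 nM camptothecin, exposed to pin-transferred compounds, and grown at 37 °C for at least 48 hr. Viability was read as ATP luminescence.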
# IL-1B inflam inh: inhibitors of inflammasome signaling (IL-1 beta secretion) | activity change, % at 57.5 µM | THP-1 LPS/ATP IL-1B secretion, AlphaLISA, 16 h; stronger effect = lower value | AID 743279 | 4.7% of 360,000 active; in the data active = activity change below about -50%; inconclusive = mostly about -30% to -49%
#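 THP-1 cells pretreated 1 hr with compounds (up to 57.5 uM final), then stimulated with LPS (250 ng/mL final) plus ATP (1.25 mM final); secreted IL-1B measured by AlphaLISA after 16 hr, decreased signal indicating inhibition.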
# ALOX12 inh: inhibitors of human 12S-lipoxygenase ALOX12; P18054; purified 12hLO, xylenol orange hydroperoxide absorbance; Potency, µM (series often up to 108 µM), without a hit: at the highest dose activity change, negative = inhibition, actives largely listed as inhibitors; 1.1% of 580,000 active; note: potency is the fitted concentration of half-maximal effect
# Target sequence (P18054 whole entry, looked up): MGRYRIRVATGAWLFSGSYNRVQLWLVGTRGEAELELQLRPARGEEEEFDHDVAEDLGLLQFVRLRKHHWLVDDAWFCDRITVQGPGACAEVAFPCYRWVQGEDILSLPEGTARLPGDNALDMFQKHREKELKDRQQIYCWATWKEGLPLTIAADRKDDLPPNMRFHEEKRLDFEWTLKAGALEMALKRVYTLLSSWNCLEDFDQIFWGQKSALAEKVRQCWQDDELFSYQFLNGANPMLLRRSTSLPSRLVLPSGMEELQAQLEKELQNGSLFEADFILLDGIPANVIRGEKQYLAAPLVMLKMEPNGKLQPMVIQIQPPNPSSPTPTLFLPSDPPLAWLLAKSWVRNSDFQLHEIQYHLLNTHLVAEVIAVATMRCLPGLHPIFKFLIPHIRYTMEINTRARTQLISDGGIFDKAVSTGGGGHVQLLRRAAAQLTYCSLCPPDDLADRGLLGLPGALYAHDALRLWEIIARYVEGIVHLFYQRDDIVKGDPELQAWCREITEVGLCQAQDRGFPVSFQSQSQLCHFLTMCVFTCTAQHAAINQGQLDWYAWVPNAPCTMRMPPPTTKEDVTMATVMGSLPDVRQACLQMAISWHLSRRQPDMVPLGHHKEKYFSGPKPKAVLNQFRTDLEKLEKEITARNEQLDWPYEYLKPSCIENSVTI
#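 Purified human 12hLO (150 nM final) in 25 mM Hepes, 0.01% Triton X-100, pH 7.0 was preincubated 15 min at room temperature with compound. Then 40 uM arachidonic acid was added, 30 min. Hydroperoxide was read by Fe-XO absorbance ratio 573/405 nm.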
# HT1080 IDH1KD tx: HT-1080 IDH1 knockdown cell toxicity (counter line). Potency, µM (top dose mostly 46.1 µM), for inactives: at the highest dose activity, negative = toxicity, usual class: cytotoxic. 2% of 360,000 active. HT-1080 IDH1 knockdown viability, ATP luminescence, 48 h. AID 686971;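 note: potency is the fitted concentration of half-maximal effect; 0% = DMSO wells and -100% = cell-free medium wells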
#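 % activity derives from luminescence (CellTiter-Glo), normalised to DMSO and no-cell wells. HT-1080-IDH1KD cells, 750/well, had 48 h compound exposure at 37 °C.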
# HT1080-NT tox: kills 2HG-producing HT-1080-NT fibrosarcoma cells | Potency, µM (series often up to 46.1 µM), for inactives: at the top dose activity, negative = less viability, usual class: cytotoxic | 1.6% of 360,000 active | HT-1080-NT fibrosarcoma viability, CellTiter-Glo ATP luminescence, 48 h | AID 686970;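 note: NT is the 2HG producing partner of a matched IDH1 knockdown line; potency is the fitted concentration of half-maximal effect; 0% = DMSO-treated cells and -100% = media-only wells without cells; nearly all actives have a fitted effect of over 55% in size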
#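 HT-1080-NT; 750 cells/well; 5% FBS RPMI; 48 h compound, 37 degrees C; CellTiter-Glo luminescence; curve fitting and curve-class assignment.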
# DT40 TDP1 no CPT: qHTS for Inhibitors of human tyrosyl-DNA phosphodiesterase 1 (TDP1): qHTS in cells in absence of CPT; 15% of 420,000 active; DT40 Tdp1-/- hTDP1 cells, no CPT, ATP luminescence, 48 h; AID 686978, 2013; Potency, µM (top dose mostly 46.2 µM), for the others: at the top dose activity change, negative = growth inhibition, most hits filed as inhibitors; note: potency is the fitted concentration of half-maximal effect; nearly all actives have a fitted effect of over 55% in size
#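 Chicken DT40 Tdp1-/- cells stably complemented with human TDP1 were seeded at 400 cells/well with DMSO in place of 20 nM camptothecin. After compound pinning, cells grew at least 48 hr at 37 °C; viability read by CellTiter-Glo luminescence.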
# * hit, by the source's call; ? = inconclusive; / = not tested or not shown; ! = a repeat was not active; [ ] = dose if it differs, or a comment. Only a selection was taken, and hits are over-represented in it overall. Unless noted, calls come from the whole dose curve; as a rule, active = well fitted curve in the direction sought with a large enough effect; inconclusive = small, poorly fitted or top-dose-only effect, or another doubt; inactive = no such curve, though single readings can be large; an effect the other way counts as inactive or inconclusive. Unless noted, % is set by controls: 0 for no effect and ±100 for the full control effect.
SMILES,TDP1 cell CPT,IL-1B inflam inh,ALOX12 inh,HT1080 IDH1KD tx,HT1080-NT tox,DT40 TDP1 no CPT
CCc1cccc(C)c1NC(=O)CCCn1c(=O)c2cccn2c2cccnc21,23.1µM*!,-8.4,7.4%,18.9%,7.9%,?
CCCC(=O)N1CCN(c2ccc(NC(=O)C(C)(C)C)cc2Cl)CC1,20.6µM*,0.5,-1.5%,-21.7%,-1.9%,?
Cc1ccc(C)c(N2CCN(C(=O)c3ccc(N4CCCC4=O)cc3)CC2)c1,?,0.0,/,-1.8%,-3.1%,16.4µM*
C=CCc1ccccc1OCCn1nnc2ccccc21,?,50.5,-2.5%,1.9%,-6.8%,23.1µM*
CCN(CC)S(=O)(=O)c1cccc(-c2nc3n(n2)Cc2ccccc2-3)c1,?,-16.6,?,6.4%,3.6%,23.1µM*
Cc1nn(CCc2nc(-c3ccccc3)cs2)c2[nH]c(=O)cc(C(F)(F)F)c12,/,/,7.08µM*,/,/,/
COc1cccc(NC(=O)CC2Sc3ccccc3NC2=O)c1 (stereo not drawn),/,/,-9.0%,/,/,/
Nn1c(SCC(=O)Nc2cccc(C(F)(F)F)c2)nnc1-c1cc(-c2ccc(Cl)cc2)n[nH]1,/,/,4.8%,/,/,/
COc1cccc(-c2nc3nc(C)cc(C)n3c2NCc2ccccc2)c1,?,11.9,0.0%,-2.1%,-3.4%,11.6µM*
Cn1cc(/C=N\NC(=O)C2COc3ccccc3O2)c2ccccc21 (stereo not drawn),/,/,21.2%,/,/,/
COc1cccc(CNC(=O)c2cccc(NC(=O)c3nsc4ccccc34)c2)c1,?,/,-1.0%,/,/,20.6µM*
Cc1ccc(C(=O)NCC(=O)OCC(=O)Nc2cc(C)c(C)cc2[N+](=O)[O-])cc1,2.3%,7.5,-7.1%,1.9%,0.9%,2.9%
CCOc1ccc(N2C(=O)C3=C(C(c4ccc(Cl)cc4)=NCCN3)C2c2cccnc2)cc1 (stereo not drawn),?,-5.5,3.5%,14.6µM*,?,?
Cc1ccc(NC(=O)COc2cccc(-n3cnnn3)c2)cc1S(=O)(=O)N1CCOCC1,?,17.5,-2.9%,-4.5%,-1.7%,23.1µM*
CCOC(=O)C1=C(N)OC2=C(C(=O)CCC2)C1c1ccc(Cl)cc1 (stereo not drawn),/,/,-78.5%,/,/,/
Cc1cccc(CC(=O)N2CC(C(=O)NCCc3ccncc3)C3(CCOCC3)C2)c1 (stereo not drawn),/,/,28.5%,/,/,/
CCN1CCN(c2oc(-c3ccccc3C)nc2S(=O)(=O)c2ccccc2)CC1,?,-30.0,?,-9.9%,-10.6%,18.4µM*
O=C(NC(=S)Nc1ccccc1N1CCCCC1)c1ccco1,14.6µM*,14.1,?,-8.2%,-1.8%,?
CCOc1ccc(CNC(=O)c2ccc3c(c2)sc2nc(-c4ccc(OC)cc4)cn23)cc1,-3.5%,/,-29.0%,/,/,-17.9%
Cc1ccc2nc(C(Cl)(Cl)Cl)nc(N/N=C/c3ccncc3)c2c1,-20.4%,38.3,1.9%,-6.5%,-3.9%,?
O=C(COc1ccccc1F)Nc1ccc2nc(SCc3ccccc3)sc2c1,-26.4%,/,-14.0%,/,/,-19.6%
O=C(CCN1CCC(c2ccccc2)C1)c1ccc2c(c1)OCCO2 (stereo not drawn),2.06µM*,-14.3,-17.8%,18.4µM*,4.61µM*,1.84µM*
O=C(CCN1CCC(c2ccccc2)C1)c1ccco1 (stereo not drawn),/,/,-23.3%,/,/,/
Fc1ccc(-c2nc3ccncc3[nH]2)cc1,-22.5%,-5.0,7.4%,-4.2%,-6.6%,-13.8%
COc1ccc(-c2c(NC(=O)c3ccc(F)cc3)oc3ccccc3c2=O)cc1,/,/,14.9%,/,/,/
CCOC(=O)c1c(C)[nH]c(C(=O)C(C)Nc2ccccc2OC)c1C (stereo not drawn),/,/,3.9%,/,/,/
